For this assay, the target named is Torsin-1A-interacting protein 1 (Homo sapiens) (UniProt Q5JTV8). Nature of the assay: LAP1 binders from COS7 cell lysate, primary screen, small-molecule microarray, 635/667 nm fluorescence (AID 1116). The note with it: COS7-hLAP1 lysate binding, 635 nm fluorescence, higher = more signal.
Chain of Torsin-1A-interacting protein 1 (Homo sapiens) (Q5JTV8 whole entry, looked up): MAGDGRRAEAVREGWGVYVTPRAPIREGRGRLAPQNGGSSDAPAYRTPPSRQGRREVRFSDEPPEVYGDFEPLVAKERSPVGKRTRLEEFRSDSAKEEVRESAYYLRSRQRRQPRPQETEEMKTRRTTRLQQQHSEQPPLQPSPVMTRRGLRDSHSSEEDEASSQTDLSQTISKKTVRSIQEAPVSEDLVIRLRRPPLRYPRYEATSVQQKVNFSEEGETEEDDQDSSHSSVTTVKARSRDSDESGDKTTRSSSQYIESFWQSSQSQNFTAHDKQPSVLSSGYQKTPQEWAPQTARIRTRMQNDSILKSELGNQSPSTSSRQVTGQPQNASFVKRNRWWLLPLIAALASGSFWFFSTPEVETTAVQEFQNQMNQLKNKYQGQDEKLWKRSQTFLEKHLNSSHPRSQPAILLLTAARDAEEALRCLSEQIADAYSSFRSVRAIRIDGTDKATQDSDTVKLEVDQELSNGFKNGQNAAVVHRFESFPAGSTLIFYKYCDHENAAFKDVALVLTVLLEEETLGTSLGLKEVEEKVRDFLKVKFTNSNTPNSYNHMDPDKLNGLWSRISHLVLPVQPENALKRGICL
Consider `CCCCCCCCCCC(O)C1C=CC2C(=O)N(C)C(=O)C2N1N1CCCCC1` (stereo not given), for which the composite z-score was -0.428.

On to `CCCC[C@@H]1C[C@H]1[C@@H](NC(=O)Cc1ccccc1)c1ccc(Cl)cc1`, for which the composite z-score stood at 1.12.

As to `CC(C)=CCN(C(=O)C#Cc1ccccc1)[C@H](CO)c1ccccc1`, the composite z-score was 0.58.

As to `COc1ccc(NC(=O)O[C@H]2[C@H](OC(=O)Nc3ccc4c(c3)OCO4)[C@H](OC(=O)Nc3ccc4c(c3)OCO4)[C@@H](OC)O[C@@H]2CO)cc1`, the composite z-score was determined as 0.94.

The molecule `CCCC[C@H]1OB(O)C[C@H]2C1=C(C)C[C@H]1C(=O)C=CC(=O)[C@H]12` came in with a composite z-score of 0.0514.

In the case of `CO[C@H]1O[C@H](CO)[C@@H](OC(=O)Nc2ccccc2)[C@@H]2OC(=O)[C@H](Cc3ccccc3)C/C=C/C[C@@H](Cc3ccccc3)C(=O)O[C@@H]12`, the composite z-score turned out to be 1.07.

Consider `C[C@H]1C2[C@H](Cc3ccccc3)NC(=O)[C@]23C(=O)NCC(=O)N2CCC[C@H]2C(=O)NC/C=C\C/C=C/C3[C@@H]2O[C@]12C` (stereo not given in full), for which the composite z-score is -0.177.

In the case of `[N-]=[N+]=NCc1ccccc1C[C@]1(C(=O)O)COC(c2ccc(OCCCO)cc2)=N1`, the composite z-score is -1.24.

In the case of `CC(C)CNC(=O)[C@@]1(C)c2ccccc2C(=O)N(Cc2cc(F)cc(C(F)(F)F)c2)[C@H]1c1ccc(CO)cc1`, the composite z-score is 1.98.

`CN(C)CCCNC(=O)[C@@H]1c2ccccc2C(=O)N(C2Cc3ccccc3C2)[C@H]1c1ccc(CO)cc1` showed a composite z-score of 0.814.

Molecule `CCN(CC)c1ccc(N2CC=CC34O[C@@H]5C=CCOC(=O)[C@@H]5[C@H]3C(=O)N(CCO)[C@@H]4C2=O)cc1` (stereo not given in full) had a composite z-score of 0.422.

In turn, `COc1ccccc1CN1C(=O)c2ccccc2[C@@H](C(=O)NCCCN(C)C)[C@@H]1c1ccc(CO)cc1` had a composite z-score of 0.55.

The molecule `COc1cc(OC)c(C(O)C2C=CC3C(=O)N(c4ccccc4)C(=O)C3N2Nc2ccccc2F)cc1Br` (stereo not given) gave a composite z-score of 1.63.

Regarding `CC(=O)c1ccc(C(O)C2C=CC3C(=O)NC(=O)C3N2Nc2ccc(Cl)cc2Cl)cc1` (stereo not given), the composite z-score stood at 0.0338.

For `C=CCC(OC(C)=O)[C@@H]1[C@@H](N(Cc2cc3ccccc3o2)C(=O)Cc2ccc(OC)cc2)c2cc(OCCCO)ccc2N1C(=O)Cc1ccc(OC)cc1` (stereo not given in full), the composite z-score is -0.0544.

In turn, `COCCCN1C(=O)[C@@]2(Cc3ccccc31)c1ccccc1C(=O)N(Cc1ccccc1OC)[C@H]2c1ccc(CO)cc1` gave a composite z-score of 0.145.

The molecule `COc1ccc(C#Cc2ccc3c(c2)[C@]2(C(=O)N3)[C@H](C(=O)Nc3nc4ccccc4s3)[C@H]3C(=O)O[C@H](c4ccccc4)[C@H](c4ccccc4)N3[C@@H]2c2ccc(OCCO)cc2)cc1` showed a composite z-score of 2.08.

Regarding `CC(C)C[C@H]1NC(=O)[C@@H](C)NC(=O)[C@@]23C(=O)N[C@@H](Cc4ccccc4)C2[C@H](C)[C@@]2(C)O[C@H]2C3/C=C/C/C=C\CNC1=O` (stereo not given in full), the composite z-score is -0.0872.

Molecule `CC(C)C[C@H]1NC(=O)[C@@]23C(=O)N[C@@H](Cc4ccccc4)C2[C@H](C)[C@@]2(C)O[C@H]2C3/C=C/C/C=C\CNC(=O)[C@@H]2CCCN2C1=O` (stereo not given in full) came in with a composite z-score of 0.268.

`COc1ccc(C(O)C2C=CC3C(=O)N(C)C(=O)C3N2Nc2ccc([N+](=O)[O-])cc2[N+](=O)[O-])cc1OCc1ccccc1` (stereo not given) registered a composite z-score of 0.527.

Molecule `[N-]=[N+]=Nc1ccccc1[C@@H]1OC(c2ccc(OCCCO)cc2)=N[C@]1(Cc1ccccc1)C(N)=O` showed a composite z-score of 0.0305.

As for `CN(C)C(=O)[C@@]1(CCS(=O)(=O)c2ccccc2)N=C(c2ccc(OCCCO)cc2)O[C@H]1c1ccccc1N=[N+]=[N-]`, the composite z-score worked out at 1.56.

Take `CN1C(=O)[C@]2(CCC(=O)OC(C)(C)C)N=C(c3ccc(OCCCO)cc3)O[C@@H]2c2ccccc21`: the composite z-score was found to be 0.973.

`C[N+](C)(C)CCCCCCNC(=O)[C@@H]1C[C@@H]2C(=O)N[C@@H](Cc3ccccc3)C(=O)N2[C@@H]1c1ccc(O)cc1`: the composite z-score turned out to be 1.41.

As to `CCCC=C(CCC)[C@@H](NS(=O)(=O)c1ccc(Cl)cc1)c1ccccc1`, the composite z-score was -1.24.

`CO[C@H]1O[C@H](CO)[C@@H](OC(=O)Nc2ccc(C(F)(F)F)cc2)[C@H](OC(=O)Nc2ccccc2-c2ccccc2)[C@@H]1OC(=O)Nc1ccccc1-c1ccccc1` had a composite z-score of 1.47.

As for `CC(C)[C@@H](C(=O)O)n1cc(-c2ccccc2)nn1`, the composite z-score came to 0.941.

`C=CCNC(=O)[C@@H]1[C@H]2C(=O)O[C@H](c3ccccc3)[C@H](c3ccccc3)N2[C@H](c2ccc(O)cc2)[C@@]12C(=O)Nc1ccc(C#CC3(O)CCCCCC3)cc12` gave a composite z-score of 0.824.

For `O=C1N(CCS(=O)(=O)c2ccccc2)c2ccccc2[C@@H]2OC(c3ccc(OCCCO)cc3)=N[C@]12CCS(=O)(=O)c1ccccc1`, the composite z-score was determined as 2.17.

`CCOC(=O)C1=CC[C@@H](c2ccccc2)N(S(=O)(=O)c2ccc(C)cc2)[C@H]1C#N` came in with a composite z-score of 1.03.

Molecule `COc1ccc([Si](C)(C)[C@H]2[C@H](CCO)O[C@@]3(C(=O)N(Cc4ccccc4)c4ccc(N(C=O)c5ccccc5)cc43)[C@@H]2C)cc1` came in with a composite z-score of 0.431.

`COc1cccc(C[C@H]2C[C@@H](CO[Si](C(C)C)(C(C)C)C(C)C)N3C(=O)[C@@]4(C(C)=O)O[C@@]23[C@@H]2C(=O)N(C)C(=O)[C@@H]24)c1` displayed a composite z-score of 0.272.

`C=CC[C@@]1(C(=O)O)N=C(c2ccc(OCCCO)cc2)O[C@@H]1c1ccccc1CN=[N+]=[N-]` yielded a composite z-score of 0.976.

Turning to `CCCCNC(=O)c1ccc(C#C[Si](C)(C)C)c(OC(C)=O)c1`, the composite z-score came out at 0.37.

`C=CCNC(=O)[C@H]1[C@@H]2C(=O)O[C@@H](c3ccccc3)[C@@H](c3ccccc3)N2[C@@H](c2ccc(O)cc2)[C@]12C(=O)Nc1ccc(C#CC3=CCCCC3)cc12`: the composite z-score was 1.11.

The values are drawn from PubChem BioAssay.
